# Assay results reported in article PMC5540273 (PLoS ONE, 2017).
# Tested on: KIT-autoinhibited
# Conditions: concentration: 1 μM, replicates: in singlicate; n = 1
# 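Note: KINOMEscan kinase panel screen.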
row,Structure (SMILES),%Inh [%]
1,CN(C(=O)c1ccc(-c2cc(-c3c[nH]nc3-c3ccccn3)ccn2)cc1)C1CCOCC1 [GW810083],0
2,COc1cc(Nc2nccc(N3CCC(NC(=O)c4cccc(NC(C)=O)c4)C3)n2)cc(OC)c1OC (stereo not shown) [GSK1379754],8
3,O=C(NCCCN1CCOCC1)c1cccc(Nc2nccc(Nc3ccc(Oc4ccccc4)cc3)n2)c1 [GW663929],16
4,COc1cc2c(cc1OC[C@@H](O)CO)ncc1c3ccc(C#N)cc3[nH]c21,48
5,COc1ccc(CNC(=O)NC2CCN(c3ccnc(Nc4ccc(OC)cc4)n3)C2)cc1 (stereo not shown) [GSK1379727],0
6,COc1ccc(S(=O)(=O)NC2CCN(c3cc(C)nc(Nc4cccc(C#N)c4)n3)CC2)cc1.O=C(O)C(F)(F)F [GSK1653539],0
7,N#Cc1ccc(-c2cc(-c3c[nH]nc3-c3ccccn3)ccn2)cc1 [GW693028],5
8,c1ccc(-c2cc(-c3c[nH]nc3-c3ccccn3)ccn2)cc1 [GW576604],0
9,NCC(NC(=O)c1cc(-c2cn[nH]c2)c(-c2ccnc3[nH]ccc23)s1)c1ccccc1.O=C(O)C(F)(F)F.O=C(O)C(F)(F)F (stereo not shown) [GSK1325775],0
10,Cn1cc(-c2ccc3c(c2)CCN3C(=O)Cc2ccccc2Cl)c2c(N)ncnc21 [GSK2608885],4
11,O=c1cc(N2CCOCC2)nc2n(Cc3cccc(Cl)c3Cl)c(C3CC3)nn12 [GSK2358994],15
12,COc1cc2c(cc1OCCN1CCN(C)CC1)ncc1c3ccc(C#N)cc3[nH]c21,71
13,Cl.Nc1ncnc2occ(-c3ccc(NC(=O)Nc4cc(C(F)(F)F)ccc4F)cc3)c12 [SB-707548],79
14,O=C1Cc2cc(Nc3nc(NCc4cccc(S(=O)(=O)C(F)(F)F)c4)ncc3C(F)(F)F)ccc2N1,0
15,Cc1nnc(-c2ccc(C)c(-c3ccc(C(=O)Nc4ccc(NS(C)(=O)=O)cc4)cc3)c2)o1 [GW702865],0
16,O=c1cc(N2CCOCC2)nc2n(Cc3cccc(F)c3)ccn12 [GSK2297430],0
17,COc1ccc(Nc2nccc(N3CCC(NC(=O)Nc4cccc(C(C)=O)c4)C3)n2)cc1 (stereo not shown) [GSK1379731],0
18,CCCCCc1nc2c(N)ncnc2n1CCCCC [SKF-97255],16
19,Nc1nccc(-c2c(-c3ccc(F)cc3)ncn2C2CCN(CC(F)(F)F)CC2)n1 [SB-236560],11
20,Fc1ccc(-c2ncn(CCCN3CCOCC3)c2-c2cccnc2)cc1 [SB-211743],18
21,O=C(Nc1cccc(-c2nn3ncccc3c2-c2ccnc(Nc3cccc(C(F)(F)F)c3)n2)c1)c1c(F)cccc1F [GSK299495],0

# Tested on: KIT
# Conditions: concentration: 1 μM, replicates: in singlicate; n = 1
row,Structure (SMILES),%Inh [%]
1,CSc1ccc(-c2cc3ncnc(SCC(=O)O)c3s2)cc1,51
2,COc1ccc(Nc2nccc(N3CCC(NC(=O)Nc4cc(C)ccc4C)C3)n2)cc1 (stereo not shown) [GSK1379741],25
3,Nc1nc(-c2ccc3c(N)n[nH]c3c2)cc(N2CCCC2)n1 [GSK2227430],12
4,c1ccc(-c2n[nH]cc2-c2ccnc3ccccc23)nc1 [GW271431],20
5,O=C1NC(=O)C(N2CCc3ccccc32)=C1c1cccc(Cl)c1 [SB-408010],13
6,COc1ccc(Nc2ncc(C#N)c(Nc3ccccc3C(N)=O)n2)cc1N1CCN(C)CC1.Cl [GSK1558669],99.9
7,Cc1ccc(NC(=O)c2ccnc(N3CCN(C)CC3)c2)cc1-c1ccc(C(=O)NCC2CC2)cc1 [GW775604],27
8,Cc1nnc(-c2ccc3occ(-c4ccc(C(C)O)cc4)c3c2)o1 (stereo not shown),11
9,COc1ccc(COc2cc(-n3cnc4ccccc43)sc2C(N)=O)cc1 [GSK1024304],23
10,CCc1nc(-c2cccc(C)c2)c(-c2ccnc(NCc3ccccc3)c2)s1,26
11,NS(=O)(=O)c1cccc(-c2ccc3nccc(-c4cccc(S(N)(=O)=O)c4)c3c2)c1 [GW867253],0
12,Cc1cccc(-c2nc(Nc3ccc4ncsc4c3)c3ccccc3n2)n1 [GW867588],0
13,CC(C)Oc1ccc2c(-c3ccnc(Nc4ccc(N5CCN(C)CC5)cc4)n3)cnn2n1 [GW696155],91.1
14,CN(C(=O)c1ccc(-c2cc(-c3c[nH]nc3-c3ccccn3)ccn2)cc1)C1CCOCC1 [GW810083],0
15,COc1cc(Nc2nccc(N3CCC(NC(=O)c4cccc(NC(C)=O)c4)C3)n2)cc(OC)c1OC (stereo not shown) [GSK1379754],70
16,O=C(NCCCN1CCOCC1)c1cccc(Nc2nccc(Nc3ccc(Oc4ccccc4)cc3)n2)c1 [GW663929],80
17,COc1cc2c(cc1OC[C@@H](O)CO)ncc1c3ccc(C#N)cc3[nH]c21,63

row,Structure (SMILES),%Inh [%]
1,COc1ccc(CNC(=O)NC2CCN(c3ccnc(Nc4ccc(OC)cc4)n3)C2)cc1 (stereo not shown) [GSK1379727],16
2,COc1ccc(S(=O)(=O)NC2CCN(c3cc(C)nc(Nc4cccc(C#N)c4)n3)CC2)cc1.O=C(O)C(F)(F)F [GSK1653539],8
3,N#Cc1ccc(-c2cc(-c3c[nH]nc3-c3ccccn3)ccn2)cc1 [GW693028],6
4,c1ccc(-c2cc(-c3c[nH]nc3-c3ccccn3)ccn2)cc1 [GW576604],9
5,NCC(NC(=O)c1cc(-c2cn[nH]c2)c(-c2ccnc3[nH]ccc23)s1)c1ccccc1.O=C(O)C(F)(F)F.O=C(O)C(F)(F)F (stereo not shown) [GSK1325775],26
6,Cn1cc(-c2ccc3c(c2)CCN3C(=O)Cc2ccccc2Cl)c2c(N)ncnc21 [GSK2608885],99.9
7,O=c1cc(N2CCOCC2)nc2n(Cc3cccc(Cl)c3Cl)c(C3CC3)nn12 [GSK2358994],0
8,COc1cc2c(cc1OCCN1CCN(C)CC1)ncc1c3ccc(C#N)cc3[nH]c21,83
9,Cl.Nc1ncnc2occ(-c3ccc(NC(=O)Nc4cc(C(F)(F)F)ccc4F)cc3)c12 [SB-707548],99.9
10,O=C1Cc2cc(Nc3nc(NCc4cccc(S(=O)(=O)C(F)(F)F)c4)ncc3C(F)(F)F)ccc2N1,16
11,Cc1nnc(-c2ccc(C)c(-c3ccc(C(=O)Nc4ccc(NS(C)(=O)=O)cc4)cc3)c2)o1 [GW702865],58
12,O=c1cc(N2CCOCC2)nc2n(Cc3cccc(F)c3)ccn12 [GSK2297430],10
13,COc1ccc(Nc2nccc(N3CCC(NC(=O)Nc4cccc(C(C)=O)c4)C3)n2)cc1 (stereo not shown) [GSK1379731],49
14,CCCCCc1nc2c(N)ncnc2n1CCCCC [SKF-97255],17
15,Nc1nccc(-c2c(-c3ccc(F)cc3)ncn2C2CCN(CC(F)(F)F)CC2)n1 [SB-236560],0
16,Fc1ccc(-c2ncn(CCCN3CCOCC3)c2-c2cccnc2)cc1 [SB-211743],2
17,O=C(Nc1cccc(-c2nn3ncccc3c2-c2ccnc(Nc3cccc(C(F)(F)F)c3)n2)c1)c1c(F)cccc1F [GSK299495],98.7
